# dFosB act – activators of delta FosB homodimer, primary screen, biochemical, fluorescence polarization, TAMRA-CDK5 oligo, single point. purified delta FosB; percent of positive-control signal above neutral wells. AID 493131, 2011. Protein FosB (Mus musculus), P13346. hit rate 0.99% among 340,000. activation, % at 25 µM;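 active = mean activation above about 17%, with every replicate also reaching it, limit read from the data, passing the limit was not always enough; inconclusive = only one of the two conditions met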
# RAD54 branch – inhibitors of human RAD54 branch migration, primary screen, biochemical, fluorescence, single point | RAD54 Holliday junction branch migration, FAM/BHQ fluorescence | AID 602329, 2012 | hit rate 0.14% among 360,000 | inhibition, % at 10.4 µM | DNA repair and recombination protein RAD54-like (Homo sapiens), Q92698;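 active = mean normalized replicate activity at least 40 and at least half of replicates scoring 40 or more; inconclusive = only one of the two criteria met; inactive = mean below 40 and under half of replicates reaching 40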;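 also: inhibitors cause a drop in the FAM fluorescence signal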
# DENV2 CPE – inhibitors of DENV2 cytopathic effect, primary screen, cell-based, plate reader, single concentration. DENV2-infected cells, cytopathic effect rescue. CPE inhibition, % at 9.99 µM. hit rate 1.7% among 350,000. AID 651640, 2012; in the data active = CPE inhibition above about 20%, passing the limit was not always enough; inconclusive = no clear call, values can overlap the other calls; tested in BHK-21 cells
# RAD52 anneal inh – RAD52 DNA annealing inhibitors, primary screen, biochemical, FRET, single point, set 2. DNA repair protein RAD52 homolog (Homo sapiens), P43351. recombinant RAD52 DNA annealing, FRET fluorescence. inhibition, % at 18.7 µM. hit rate 0.46% among 360,000;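 active = every replicate showing at least 50% inhibition; inconclusive = mean inhibition at least 50% but not in every replicate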
# Target sequence (P43351 whole entry, looked up): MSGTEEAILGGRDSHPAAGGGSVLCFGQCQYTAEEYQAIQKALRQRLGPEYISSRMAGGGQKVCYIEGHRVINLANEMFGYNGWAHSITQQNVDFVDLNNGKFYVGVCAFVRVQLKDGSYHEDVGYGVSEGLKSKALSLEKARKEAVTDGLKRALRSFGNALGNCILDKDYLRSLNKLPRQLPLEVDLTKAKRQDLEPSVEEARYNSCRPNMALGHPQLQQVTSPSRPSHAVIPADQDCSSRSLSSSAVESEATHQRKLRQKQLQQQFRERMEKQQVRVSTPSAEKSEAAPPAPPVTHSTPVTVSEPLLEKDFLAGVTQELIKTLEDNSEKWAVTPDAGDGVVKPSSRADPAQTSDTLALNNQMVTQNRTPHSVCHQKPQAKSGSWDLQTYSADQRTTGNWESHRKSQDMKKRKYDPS
# AF4-AF9 inh – inhibitors of AF4 peptide binding to AF9, primary screen, biochemical, AlphaScreen, biotin-AF4 peptide, FLAG-AF9, single point | Protein AF-9 (Homo sapiens), P42568 | hit rate 0.47% among 350,000 | inhibition, % at 10 µM;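 active = every replicate reaching a set inhibition limit, whatever the replicate mean, cut at about 25% in these data; inconclusive = mean inhibition reaches that limit but some replicates miss it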
# GSIS activator – GLuc luminescence reporter in INS-1E cells, primary screen for activators of glucose-dependent secretion of insulin | INS-1E GLuc reporter insulin secretion, 2-3 h | hit rate 0.61% among 370,000 | AID 743287, 2014 | activation, % at 16.6 µM;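 active = lowest replicate activation of at least 40%, so every replicate reaches that level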
# A number is an active result; i = inactive; ? = inconclusive; nt = not tested or not shown; ! = repeats disagree. Most compounds without a hit are left out; they make up all but 3.1% or so of the library.
SMILES,dFosB act,RAD54 branch,DENV2 CPE,RAD52 anneal inh,AF4-AF9 inh,GSIS activator
CCC(=O)N(C)C[C@H]1Oc2ncc(-c3ccc(C(=O)N(C)C)cc3)cc2C(=O)N([C@H](C)CO)C[C@@H]1C,nt,i,i,i,i,i
O=C(Nc1ccc(F)cc1)N1CC(=O)N2[C@H](CO)[C@H](c3ccc(C#CC4CC4)cc3)[C@@H]2C1,nt,nt,i,i,i,i
COc1ccc(NC(=O)N[C@H]2CC[C@H](CCn3cc(-c4ccccc4)nn3)O[C@@H]2CO)cc1,nt,i,37,i,i,i
COc1ccc(/C=N/NC(=O)c2ccc(COc3ccccc3Cl)o2)c(OC)c1C,i,i,nt,nt,nt,152
O=C(Nc1ccc(S(=O)(=O)N2CCOCC2)cc1)c1cc(-c2cc(Cl)ccc2O)n[nH]1,i,nt,i,i,i,i
Cc1nc2ccccc2n1C(c1cccnc1)c1nc2ccccc2[nH]1 (stereo not drawn),nt,nt,38,i,i,nt
COC(=O)/C=C/c1cnc[nH]1,i,i,50.9,i,nt,i
O=C(COC(=O)c1n[nH]c2ccccc12)Nc1ccc([N+](=O)[O-])cc1,i,nt,nt,nt,nt,i
CC(C)NC(=O)NCC[C@@H]1CC[C@@H](NS(=O)(=O)c2ccc(-c3ccccc3)cc2)[C@@H](CO)O1,nt,i,i,i,i,i
CS(=O)(=O)N1CC(=O)N2[C@H](CO)[C@H](c3ccc(C#Cc4ccccc4)cc3)[C@@H]2C1,nt,nt,i,i,i,i
CO[C@@H]1CN(C)C(=O)c2ccc(NC(=O)C3CCCC3)cc2OC[C@H](C)N(CC2CC2)C[C@H]1C,nt,i,i,i,i,i
O/N=C/c1cccc[n+]1CCCCCC[n+]1ccccc1/C=N/O,i,i,i,i,i,i
C[C@H](CO)N1C[C@H](C)[C@H](CN(C)Cc2ccccc2C(F)(F)F)OCc2ccccc2-c2c(n(C)c3ccccc23)C1=O,nt,nt,26,i,i,i
CC(C)C[C@@H](CN1C(=O)C(=O)NC[C@@H]1CC(C)C)NC(=O)Cc1ccccc1,i,i,43.4,i,i,i
Cc1cc(NC(=O)CCN2C(=O)/C(=C\c3ccccc3)SC2=S)no1,40,i,i,i,i,i
CCCCCCCCCCCCCCCC[n+]1ccc(C(N)=O)cc1,45,i,nt,nt,nt,i
COCC(=O)N1CCCCN2[C@@H](CO)[C@H](c3ccc(C#Cc4ccc(OC)cc4)cc3)[C@@H]2C1,nt,i,i,i,i,i
O=C(Nc1ccc(Cl)cc1)N[C@@H]1CC[C@H](CCn2cc(Cc3ccccc3)nn2)O[C@@H]1CO,nt,i,i,i,i,i
Cc1cc(C(=O)Nc2cccc3c2O[C@@H](CN(C)Cc2ccc(Cl)c(Cl)c2)[C@@H](C)CN([C@H](C)CO)C3=O)n(C)n1,nt,i,i,i,i,i
O=C(Cc1cccnc1)N[C@@H]1CC[C@@H](CCn2cc(-c3ccccc3F)nn2)O[C@H]1CO,nt,i,i,i,i,i
Cc1csc(NC(=O)CSc2nc3sc(C)c(C)c3c(=O)[nH]2)n1,i,i,nt,nt,nt,nt
CC(C)Cn1c(O)c(/C=C2\C=NN=C2c2ccccc2)sc1=S,i,nt,nt,nt,nt,83
C[C@@H]1CN([C@@H](C)CO)C(=O)c2cc(C3=CCCC3)cnc2O[C@H]1CN(C)C(=O)Cc1ccncc1,nt,i,i,i,i,i
COCCN(C(=O)COc1ccc(Cl)cc1)c1nnc(-c2cccnc2)s1,i,i,nt,nt,nt,i
C=C[C@H](OC)[C@@H](OC(=O)Nc1ccc(SC)cc1)c1ccc(OCCO)cc1,nt,i,i,i,i,nt
SMILES,dFosB act,RAD54 branch,DENV2 CPE,RAD52 anneal inh,AF4-AF9 inh,GSIS activator
CC(C)NC(=O)Nc1ccc2c(c1)CC(=O)N([C@@H](C)CO)C[C@@H](C)[C@H](CN(C)S(=O)(=O)c1ccc(F)cc1)O2,nt,i,45,i,i,i
COc1cc(OC)cc(-c2c(C#Cc3ccsc3)c3cc(-c4ccc5cc[nH]c5c4)ccc3n2C)c1,i,i,i,i,i,i
CN(C)Cc1cn(CC[C@H]2CC[C@@H](NC(=O)Nc3ccccc3F)[C@@H](CO)O2)nn1,nt,i,i,i,i,i
COc1ccc2c3c(n(C)c2c1)[C@@H](CO)N(C(=O)c1ccccc1)CC31CN(C(=O)c2ccccc2)C1,nt,nt,i,i,i,i
COc1cccc(-c2nnn(CC(=O)O)n2)c1,i,nt,nt,nt,nt,75.9
Cc1ccc(-c2cnc3c(c2)C(=O)N([C@@H](C)CO)C[C@H](C)[C@@H](CN(C)C(=O)c2ccccc2)O3)cc1,nt,i,i,i,i,i
CN(CC(=O)Nc1cccc(F)c1)C(=O)Cn1c(=O)cnc2ccccc21,i,nt,i,i,29,i
CCN1C(=O)/C(=C/C=C2\N(CC)c3cc(S(=O)(=O)N(C)C)ccc3N2c2ccccc2)SC1=S,91.2,nt,i,i,i,i
CCC(=O)N(C)C[C@H]1Oc2ncc(C#Cc3ccccc3)cc2C(=O)N([C@@H](C)CO)C[C@H]1C,nt,i,i,i,i,i
Cc1noc(C)c1NC(=O)N(C)C[C@H]1Oc2ccc(NS(=O)(=O)c3cn(C)cn3)cc2CC(=O)N([C@H](C)CO)C[C@@H]1C,nt,i,48,i,i,i
COc1ccc(C#Cc2ccc([C@H]3[C@H](CO)N4CCCCN(C(=O)c5ccncc5)C[C@@H]34)cc2)cc1,nt,i,47.4,i,i,i
CC(C)NC(=O)Nc1ccc2c(c1)C(=O)N([C@H](C)CO)C[C@@H](C)[C@@H](CN(C)C)OCCCC[C@H](C)O2,nt,i,nt,nt,i,i
O=C(O)Cc1ccc(NC(=O)c2ccc(NC(=O)C3CC3)cc2)cc1,i,i,82,i,i,i
C[C@H](CO)N1C[C@H](C)[C@H](CN(C)S(=O)(=O)c2cccs2)Oc2c(NC(=O)CCCCCC(=O)Nc3ccccc3N)cccc2C1=O,nt,nt,22,i,i,i
COCC#Cc1cnc2c(c1)C(=O)N([C@H](C)CO)C[C@@H](C)[C@@H](CN(C)C(=O)c1ccc3c(c1)OCO3)O2,nt,i,i,i,i,i
COc1ccc(NC(=O)N(C)C[C@@H]2OCc3cnnn3CCCC(=O)N([C@@H](C)CO)C[C@@H]2C)cc1,nt,i,24!,i,i,i
O=C(NCCO)c1ccc2c3n(nc2c1)-c1ccc(Cl)cc1CO3,i,i,nt,nt,nt,i
O=C(N1CCOCC1)[C@]1(CCS(=O)(=O)c2ccccc2)N=C(c2ccc(OCCCO)cc2)O[C@@H]1c1ccccc1,nt,i,22.8,i,i,nt

# Screening data: PubChem, Broad Institute
